PubChem BioAssay (Tox21)
Records with an inconclusive call do not appear. Where a call stands in place of a potency, no number is given. Calls of active or inactive are those of the source. Calls come from the whole dose curve; as a rule, active = well fitted activation curve with a large enough effect in the signal ratio in the repeat runs (not every such curve was filed as active); inconclusive = weak or mixed curves, or effect the other way; inactive = no such curve, though single readings can be large or run the other way; the % refers to the signal ratio.

The compounds below were run against Peroxisome proliferator-activated receptor gamma (Homo sapiens) (UniProt P37231) (assay: qHTS assay to identify small molecule agonists of the peroxisome proliferator-activated receptor gamma (PPARg) signaling pathway (AID 743094)). Conditions: HEK293H PPARg-UAS-bla, beta-lactamase FRET ratio, 17 h; series mostly up to 57 µM.
Peroxisome proliferator-activated receptor gamma (Homo sapiens), sequence (P37231 whole entry, looked up): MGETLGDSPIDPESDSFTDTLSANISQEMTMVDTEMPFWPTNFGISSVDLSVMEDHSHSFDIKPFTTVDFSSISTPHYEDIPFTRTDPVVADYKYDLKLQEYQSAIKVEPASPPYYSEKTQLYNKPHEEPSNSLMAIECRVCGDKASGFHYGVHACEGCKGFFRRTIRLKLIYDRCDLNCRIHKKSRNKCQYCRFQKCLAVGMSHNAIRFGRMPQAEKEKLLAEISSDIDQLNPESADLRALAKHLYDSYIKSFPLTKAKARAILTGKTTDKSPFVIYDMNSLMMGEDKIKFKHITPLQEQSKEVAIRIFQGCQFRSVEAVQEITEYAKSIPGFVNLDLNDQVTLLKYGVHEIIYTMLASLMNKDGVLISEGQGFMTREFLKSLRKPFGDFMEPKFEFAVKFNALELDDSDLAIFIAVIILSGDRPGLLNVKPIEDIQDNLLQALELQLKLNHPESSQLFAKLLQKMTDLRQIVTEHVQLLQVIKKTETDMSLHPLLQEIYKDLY
Excerpt: U.S. Tox21 Program National Center for Advancing Translational Sciences [NCATS] NIH Chemical Genomics Center [NCGC] U.S. Environmental Protection Agency [EPA] National Institutes of Environmental Health Sciences [NIEHS] National Toxicology Program [NTP] U.S. Food and Drug Administration [FDA] Tox21 Assay Overview: The peroxisome proliferator-activated receptors (PPARs) are lipid-activated transcription factors of the nuclear receptor superfamily with three distinct subtypes namely PPAR alpha, PPAR delta (also called PPAR beta) and PPAR gamma (PPARg). All these subtypes heterodimerize with Retinoid X receptor (RXR) and these heterodimers regulate transcription of various genes. PPAR-gamma receptor (glitazone receptor) is involved in the regulation of glucose and lipid metabolism. To identify the compounds that activate PPAR-gamma signaling, GeneBLAzer PPAR gamma UAS-bla HEK293H cell line (Invitrogen, Carlsbad, CA, USA) containing a beta-lactamase reporter gene under control of the control of an upstream activator sequence (UAS) stably integrated into HEK293H cells was used to screen Tox21 compound library.
Tox21 Assay Protocol Summary: PPARg-bla cells were dispensed at 3000 cells/6uL/well in 1536-well black wall/clear bottom plates using a Multidrop Combi (Thermo Fisher Scientific, Waltham, MA) dispenser. After the assay plates were incubated at 37C and 5% CO2 for 5 h, 23 nL of compounds dissolved in DMSO, positive controls or DMSO only was transferred to the assay plate by a Pintool station (Kalypsys, San Diego, CA). The assay plates were incubated at 37C for 17 h. After 1 uL of LiveBLAzerTM B/G FRET substrate was added using a Bioraptr Flying Reagent Dispenser (FRD) workstation (Beckman Coulter, Indianapolis, IN, USA), the plates were incubated at room temperature for 1 h, and fluorescence intensity was measured by an Envision plate reader (PerkinElmer, Shelton, CT).
Potency is the fitted concentration of half-maximal effect.

SMILES | Potency | activation
CCc1ccc(C(=O)C(C)CN2CCCCC2)cc1 (stereo not given) | inactive | –
N#C[C@@H]1CC(F)(F)CN1C(=O)CNC1CC2CCC(C1)N2c1ncccn1 (stereo not given in full) | inactive | –
Cc1ccc2c(Cl)cc(Cl)c(O)c2n1 | 9.52 µM (active) | –
Clc1cc(Cl)c2c(c1)N=C1CCCCCN1C2 | inactive | –
CCCCCCCCCC(C)C=O (stereo not given) | 19.5 µM (active) | –
COc1ccc(CN(CCN(C)C)c2ncccn2)cc1 | inactive | –
CCCCCCCCCCCCSC#N | inactive | –
CC(=O)CC/C=C(\C)CC/C=C(\C)CC/C=C(\C)CCC=C(C)C | inactive | –
CC(COc1ccccc1)NC(C)C(O)c1ccc(O)cc1 (stereo not given) | inactive | –
CCCCCC1CCC(=O)O1 (stereo not given) | inactive | –
O=S(=O)(O)c1cc(Cl)c(Cl)cc1Cl | inactive | –
CCOc1ccc(NC(C)=O)cc1N | inactive | –
OCCCO | inactive | –
CCCCCCCCCCCCCCCCCCCl | – | -5.7% [at 7.08 µM] (inactive)
Cc1ccccc1CCO | inactive | –
CCc1ccc2c(c1)C(=O)c1ccccc1C2=O | inactive | –
C=CC(C)CCC=C(C)C (stereo not given) | inactive | –
CC(C)=CCC[C@H](C)CCO | inactive | –
COC(=O)Cc1cccc2ccccc12 | inactive | –
O=C(O)c1cccc(C(=O)O)c1C(=O)O | inactive | –

SMILES | Potency | activation
C/C=C1\[C@H]2C=C(C)C[C@]1(N)c1ccc(=O)[nH]c1C2 | inactive | –
CC(=O)Nc1cccc(N)c1 | inactive | –
CCCCCCCCCCCCSCCOCCO | inactive | –
O=C1c2ccccc2C(=O)C1c1ccc2cc(S(=O)(=O)O)cc(S(=O)(=O)O)c2n1 | inactive | –
CCCCCCCCNC | inactive | –
COc1cc(CNC(=O)CCCC/C=C/C(C)C)ccc1O | inactive | –
Nc1ccc(-c2ccc(F)cc2)cc1 | inactive | –
Cc1cc(N)n(-c2ccccc2)n1 | inactive | –
CNc1ccccc1 | inactive | –
NC(=O)c1cc[n+](CC2=C(C(=O)[O-])N3C(=O)[C@@H](NC(=O)Cc4cccs4)[C@H]3SC2)cc1 | inactive | –
Cc1ccc2ccccc2c1[N+](=O)[O-] | inactive | –
CC(CCl)OC(C)CCl (stereo not given) | inactive | –
O=C(O)CNc1ccccc1 | inactive | –
CC1(C)CC(O)CC(C)(C)N1[O] | inactive | –
CCOc1ccc2c(c1)C(C)CC(C)(C)N2 (stereo not given) | inactive | –
C[C@H](CN1CCCC1)C(=O)c1ccc(C(F)(F)F)cc1 | inactive | –
O=Cc1ccc([N+](=O)[O-])cc1 | inactive | –
Cc1ccc(NC=O)c(C)c1 | inactive | –
Cc1ccc(NC(=O)c2ccc(CN3CCN(C)CC3)cc2)cc1Nc1nccc(-c2cccnc2)n1 | inactive | –
c1ccc(-c2ccc(-c3ccccc3)cc2)cc1 | inactive | –
